CFTR F508del cor: F508del CFTR correction, initial screen, CFBE line, single point. CFBE cells, YFP halide quenching; stimulated with forskolin plus potentiator P3; % fluorescence drop versus neutral controls. AID 720511, 2013. actives 0.36% (n = 350,000). activity (quench increase), % at 7.58 µM;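 active = mean added fluorescence quench of at least 8% versus neutral control, with both replicates also reaching 8%; inconclusive = only one of the mean or replicate conditions met; inactive = mean below 8% and not both replicates reaching 8%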;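 also: cells transiently co-express mutant CFTR-F508del with the halide-sensitive YFP; corrector assay measuring rescue of mutant channel to the surface after 24 h compound exposure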
PAX8 inh HTS: inhibitors of PAX8-driven TPO luciferase reporter, primary screen, RMG-I cells, single concentration. inhibition, % at 12.6 µM. SteadyGlo, 24 h. actives 1.2% (n = 360,000);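 active = mean replicate inhibition at least 60% with every replicate also reaching 60%; inconclusive = only one of the two criteria is met; inactive = mean below 60% and not all replicates reaching 60%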;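 also: luciferase light reporting Pax8 driven TPO promoter activity; plate controls were median of neutral control wells for no effect and mitoxantrone controls for full effect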
HIV Env fusion: inhibitors of HIV-1 Env-driven cell-cell fusion, primary screen, HeLa-JRFL effector, CEM21 target cells, luciferase; inhibition, % at 12.3 µM; actives 1.1% (n = 360,000); AID 651610, 2012;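 active = mean replicate inhibition score of at least 50 and every replicate individually at or above 50; inconclusive = only one of the two criteria met; inactive = mean below 50 and not all replicates reaching 50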;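 also: 0% = plate neutral controls and 100% = maraviroc near 300 nM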
EWS-Fli inh: EWS/Fli-driven NR0B1 reporter inhibitors, primary screen, A673 cells, NR0B1 luciferase, luminescence, MLPCN library | viability-normalised | inhibition, % at 12.6 µM | actives 0.67% (n = 350,000);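 active = mean inhibition of at least 50% after viability correction, with every replicate also passing that limit; inconclusive = mean reaches 50% but only one of two replicates passes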;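 also: firefly luciferase signal divided by Alamar Blue viability fluorescence both relative to DMSO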
GAA850 FXN act: FXN promoter activators, primary screen, cell-based, luciferase luminescence, HEK293 lucGAA850. HEK293 lucGAA850 FXN promoter luciferase reporter, 24 h; percent of 10 µM SAHA response. activation, % at 6 µM. actives 0.56% (n = 360,000). AID 540364, 2011;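 active = activation above the average of all compounds screened plus 3 SD, cutoff fixed separately per campaign, cut at about 7.5% in these data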;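 also: 0% = DMSO wells and 100% = 10 µM SAHA wells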
* hit, by the source's call; ? = inconclusive; nt = no result given; [ ] = another dose, or the depositor's remark. An excerpt weighted towards active compounds, which were near 2.5% of everything screened.

SMILES | CFTR F508del cor | PAX8 inh HTS | HIV Env fusion | EWS-Fli inh | GAA850 FXN act
CCOC(=O)c1ccc(-c2c(-c3ccc(OC)cc3)oc(=O)c3cc(OC)c(OC)cc23)cc1F | 2 | -6 | 8 | -9 | -2
C[C@@H]1CN([C@H](C)CO)C(=O)c2cc(NS(=O)(=O)c3ccc(F)cc3)ccc2O[C@@H](C)CCCCO[C@@H]1CN(C)CC1CCCCC1 | 5 | 101* | -8[16.7 µM] | -17 | nt
S=c1[nH]cc(-c2ccccc2)n1-c1cccc(Cl)c1 | nt | 6 | 70* | 11 | 4
Cc1c(Cl)cccc1NC(=O)C1CC(=O)N(C2CCCC2)C1 (stereo not drawn) | 13* | 8 | nt | 5 | 3
CC(=NNC(=O)c1ccncc1)c1ccccc1O | 7 | -1 | 31 | 4 | -6
O=C(c1ccccc1)N1CC(=O)N2[C@@H](CO)[C@H](c3ccc(C#Cc4ccccc4)cc3)[C@@H]2C1 | -1 | nt | nt | nt | nt
CNc1ccc(Br)cc(C(=O)/C=C/c2ccc(OC)cc2OC)c1=O | -2 | -45 | 2 | 2 | 1
COc1cc(OC)cc(C(=O)N[C@H](C(=O)NCCc2c[nH]c3ccccc23)C(C)C)c1 | 2 | 20 | 78* | 13 | 2
CCCC(=O)NC(c1ccc(N(C)C)cc1)c1ccc2cccnc2c1O (stereo not drawn) | 9.8* | 95* | -27 | 36 | -10
C[C@H]1CN([C@@H](C)CO)S(=O)(=O)c2ccc(-c3cccnc3)cc2O[C@H]1CN(C)Cc1cccnc1 | -1 | nt | -11[16.7 µM] | -3 | nt
O=C(N/N=C/c1ccc([N+](=O)[O-])s1)c1cccc(Br)c1 | nt | nt | 66* | nt | -3
FC(F)(F)c1cc(CCN2CCNC[C@@H]2CC2CCCCC2)cc(C(F)(F)F)c1 | 4 | 11 | 85* | 55* | 0
Cc1ccc(S(=O)(=O)Nc2ccc3c(c2)C(=O)N([C@@H](C)CO)C[C@@H](C)[C@@H](CN(C)C)O3)cc1 | -1 | 2 | nt | -1 | nt
O=C(C[C@@H]1C[C@H]2c3cc(NC(=O)Nc4ccc(F)cc4)ccc3O[C@H]2[C@H](CO)O1)NCC1CC1 | 0 | 16 | 95*[16.7 µM] | 7 | nt
C[C@H]1CN([C@@H](C)CO)C(=O)c2cc(/C=C/c3ccccc3)cnc2O[C@H]1CN(C)C(=O)C1CC1 | 0 | nt | 12[16.7 µM] | -1 | nt
O=C1N[C@@H](Cc2ccccc2)COC(=O)[C@@H](Cc2ccc(F)cc2)CC/C=C/C[C@@H]1CC(=O)N(CCO)Cc1ccccc1 | 2 | 68* | 34 | 3 | -3
COc1ccc(S(=O)(=O)Nc2ccc3c(c2)C(=O)N(C)C[C@@H](OC)[C@H](C)CN(C)[C@H](C)CO3)cc1 | 0 | nt | nt | -5 | nt
O=C(c1ccc(Cl)s1)N1CCN(c2nc3ccccc3s2)CC1 | -1 | -2 | 77* | -5 | 2
Cc1ccc(S(=O)(=O)N2C[C@@H]3[C@H]4CC[C@H](C4)[C@@H]3[C@@H](C)[C@@H]2c2ccn(Cc3ccccc3)c2)cc1 | -1 | 4 | 63* | 10 | 1
CCCNC(=O)N1CC2(CN(S(=O)(=O)c3cccc(OC)c3)C2)c2c(n(C)c3cc(OC)ccc23)[C@H]1CO | 8.6* | nt | nt | 18 | nt
CC(C)CC#Cc1ccc2c(c1)O[C@@H](CN(C)Cc1ccccn1)[C@@H](C)CN([C@@H](C)CO)S2(=O)=O | nt | 47 | 12[16.7 µM] | 22 | nt
C[C@@H]1CN([C@H](C)CO)C(=O)c2cc(NS(=O)(=O)c3ccc(Cl)cc3)ccc2O[C@@H](C)CCCCO[C@H]1CN(C)S(=O)(=O)c1cccs1 | 0 | 13 | 63*[16.7 µM] | 2 | nt
C[C@H](CO)N1C[C@H](C)[C@H](CN(C)C(=O)Nc2cccc3ccccc23)Oc2ccc(NS(=O)(=O)c3ccccc3)cc2CC1=O | -1 | 3 | 4[16.7 µM] | -11 | nt
CNc1cncc(-c2cc(OC)ccc2OC)n1 | 2 | -8 | -3 | -7 | 2
O=C1CCCCC1Sc1nnc(-c2ccc3c(c2)OCO3)o1 (stereo not drawn) | -2 | 22 | 68* | 30 | -11
SMILES | CFTR F508del cor | PAX8 inh HTS | HIV Env fusion | EWS-Fli inh | GAA850 FXN act
O=C(CC1CC1)N1CC2(C1)[C@H](c1ccccc1)[C@@H](CO)N2C(=O)C1CCOCC1 | -3 | nt | nt | 2 | nt
O=C(C[C@@H]1C[C@H]2c3cc(NC(=O)C4CCC4)ccc3O[C@H]2[C@H](CO)O1)NCc1ccc2c(c1)OCO2 | 1 | 18 | 6[16.7 µM] | 0 | nt
C[C@H]1CN([C@@H](C)CO)C(=O)c2cc(C#CC3(O)CCCC3)cnc2O[C@@H]1CN(C)Cc1ccccn1 | 1 | -22 | nt | -5 | nt
C[C@@H]1CN([C@H](C)CO)C(=O)c2cc(NS(C)(=O)=O)ccc2O[C@@H](C)CCCCO[C@H]1CN(C)S(=O)(=O)c1ccccc1 | 1 | -9 | 6[16.7 µM] | 0 | nt
O=C(Nc1ccccc1F)N[C@H]1CC[C@@H](CC(=O)N2CCCCC2)O[C@@H]1CO | 2 | 2 | -5[16.7 µM] | 3 | nt
CC(C)c1ccc(NC(=O)C[C@H]2CC[C@H]3[C@@H](COc4ccc(NC(=O)Nc5ccc(F)c(F)c5)cc4C(=O)N3C)O2)cc1 | -4 | 75* | 70*[16.7 µM] | -1 | nt
CC1CCN(C(=O)c2ncn3c2C(=O)N[C@H](C)C3)CC1 | 0 | 5 | 72* | 0 | nt
CCC(=O)N1C[C@H](C)[C@@H](OC)CN(C)C(=O)c2cc(NC(=O)C3CCCCC3)ccc2OC[C@H]1C | 1 | -3 | nt | 0 | nt
COc1ccc(CN(C)C[C@@H]2OCc3cnnn3CCCC(=O)N([C@H](C)CO)C[C@@H]2C)cc1 | 1 | 2 | nt | 3 | nt
CCOc1ccc(-n2c(-c3ccccc3)c[n+]3c2CCC3)cc1 | -3 | 82* | 30 | 30 | -1
C[C@H]1CCCCO[C@@H](CN(C)C(=O)C2CCCCC2)[C@@H](C)CN([C@@H](C)CO)C(=O)c2cc(NC(=O)Nc3ccc(C(F)(F)F)cc3)ccc2O1 | 10* | nt | 0[16.7 µM] | 13 | nt
CN1CCCCN2[C@H](CO)[C@@H](c3ccc(-c4cccnc4)cc3)[C@@H]2C1 | 2 | -15 | nt | -8 | nt
CC(OC(=O)c1ccc(NC(=O)CC#N)cc1)C(=O)NCCC1=CCCCC1 (stereo not drawn) | 2 | 6 | 76* | 0 | 3
CN(C)C(=O)c1cc2c(c(-c3cccc(-c4ccc(F)cc4)c3)n1)[C@H](CCO)N([S@@](=O)C(C)(C)C)C2 | 1 | -15 | 3[16.7 µM] | -9 | nt
C/C=C/c1cnc2c(c1)C(=O)N([C@H](C)CO)C[C@@H](C)[C@H](CN(C)Cc1ccccc1)O2 | -4 | nt | -10[16.7 µM] | 0 | nt
CO[C@H]1O[C@H](CO)[C@@H](OC(=O)Nc2cccc(F)c2)[C@H](OC(=O)Nc2ccccc2)[C@H]1OC(=O)Nc1ccccc1 | 2 | -15 | 0[16.7 µM] | 9 | nt
C[C@@H]1CN([C@H](C)CO)S(=O)(=O)c2ccc(-c3cccc(F)c3)cc2O[C@@H]1CN(C)S(=O)(=O)c1ccc(F)cc1 | 0 | nt | 56*[16.7 µM] | -9 | nt
COCC(=O)N[C@@H]1CC[C@@H](CC(=O)NCc2ccccc2OC)O[C@@H]1CO | -1 | -4 | -44[16.7 µM] | -3 | nt
O=C(C[C@@H]1C[C@H]2c3cc(NC(=O)CC4CC4)ccc3O[C@H]2[C@H](CO)O1)NCc1ccccc1 | 0 | 12 | -1[16.7 µM] | 2 | nt

Assay outcomes: PubChem BioAssay, several laboratories
